Bioassay records deposited in PubChem by National Center for Advancing Translational Sciences (NCATS).
Most compounds without a hit are left out; they make up all but 19% or so of the library.
HT1080-NT tox – qHTS for induction of synthetic lethality in tumor cells producing 2HG: qHTS for the HT-1080-NT fibrosarcoma cell line | HT-1080-NT fibrosarcoma viability, CellTiter-Glo ATP luminescence, 48 h | Potency, µM (titrated, usually from 46.1 µM), usual class: cytotoxic | 360,000 tested, 1.6% active | AID 686970, 2013;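 further: NT is the 2HG producing partner of a matched IDH1 knockdown line; nearly all actives have a fitted effect of over 55% in size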
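Viability of the 2HG-overproducing fibrosarcoma line after 48 hours of compound exposure at 37 degrees C was determined by luminescence with CellTiter-Glo, and concentration-effect curves were then fitted and categorized.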
DT40 TDP1 no CPT – qHTS for Inhibitors of human tyrosyl-DNA phosphodiesterase 1 (TDP1): qHTS in cells in absence of CPT | DT40 Tdp1-/- hTDP1 cells, no CPT, ATP luminescence, 48 h | AID 686978, 2013 | 420,000 tested, 15% active | Potency, µM (highest dose often 46.2 µM), hits mostly inhibitors; further: nearly all actives have a fitted effect of over 55% in size
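Seeded 400 DT40-hTDP1 cells/well (vehicle DMSO, no 20 nM CPT); pinned compounds; ≥48 hr at 37 °C; CellTiter-Glo luminescence as viability measure.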
IL-1B inflam inh – qHTS for Inhibitors of Inflammasome Signaling: IL-1-beta AlphaLISA Primary Screen | THP-1 LPS/ATP IL-1B secretion, AlphaLISA, 16 h; stronger effect = lower value | activity change, % at 57.5 µM | 360,000 tested, 4.7% active; in the data active means activity change below about -50%; inconclusive means mostly about -30% to -49%
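Secreted IL-1B measured by AlphaLISA bead assay after 16 h compound exposure of THP-1 cells; compounds (final up to 57.5 uM) added 1 h before LPS (250 ng/mL) and ATP (1.25 mM) stimulation; lower signal means less secretion.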
DT40 TDP1 CPT – qHTS for Inhibitors of human tyrosyl-DNA phosphodiesterase 1 (TDP1): qHTS in cells in presence of CPT | chicken DT40 Tdp1-/-;hTDP1 cells + 20 nM CPT, ATP luminescence, 48 h | Potency, µM (doses to about 46.2 µM), hits mostly inhibitors | 420,000 tested, 12% active; further: nearly all actives have a fitted effect of over 55% in size
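Chicken DT40 Tdp1-/- cells complemented with human TDP1, 400 cells/well, exposed to compounds plus 20 nM camptothecin for at least 48 h at 37 C; viability read as ATP content by CellTiter-Glo luminescence.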
HT1080 IDH1KD tx – qHTS for induction of synthetic lethality in tumor cells producing 2HG: qHTS for the HT-1080-IDH1KD cell line; Potency, µM (titrated, usually from 46.1 µM), hits mostly cytotoxic; HT-1080 IDH1 knockdown viability, ATP luminescence, 48 h; 360,000 tested, 2% active; AID 686971, 2013
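IDH1KD HT-1080 cells, 750/well, RPMI + 5% FBS; compound pinned after 2 h settling; 48 h, 37 °C; CellTiter-Glo luminescence; % activity normalised to DMSO and no-cell wells; curves fitted, classed by r2 and efficacy.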
Large screens that a line does not name were inactive. Unless noted, the call rests on the fitted dose curve; in most records, active means well fitted curve in the direction sought with a large enough effect; inconclusive means small, poorly fitted or top-dose-only effect, or another doubt; inactive means no such curve, though single readings can be large; an effect the other way counts as inactive or inconclusive.

COC(=O)c1ccc2nc(-c3ccccc3)c(Cc3ccsc3)n2c1	HT1080-NT tox inconclusive, DT40 TDP1 no CPT inconclusive, DT40 TDP1 CPT 21µM
C[C@@H]1CN(Cc2ccc3c(c2)CN(Cc2cccn2-c2cccnc2)CCO3)C[C@H](C)O1	DT40 TDP1 no CPT 14.6µM (no result: HT1080-NT tox, IL-1B inflam inh, HT1080 IDH1KD tx)
Cc1ccccc1C1NC(=S)NC2=C1C(=O)CCC2 (stereo not given)	none
COC(=O)[C@@]12C[C@@H](CC(=O)NCc3ccccc3)C(=O)N(Cc3ccccc3)C1=CCC(C)(C)C2	HT1080-NT tox inconclusive, DT40 TDP1 no CPT inconclusive, IL-1B inflam inh -60, DT40 TDP1 CPT 21µM
COc1ccc(-c2nc3ccc(C)cn3c2CC2CCCCC2)cc1OC	HT1080-NT tox inconclusive, DT40 TDP1 no CPT 18µM, DT40 TDP1 CPT 18µM, HT1080 IDH1KD tx inconclusive
COc1ccc(Cl)cc1Nc1cc(C)nc2nc(-c3ccccc3C)nn12	none (no result: HT1080-NT tox, IL-1B inflam inh, HT1080 IDH1KD tx)
Cc1cc(SCC(=O)NCC2CCCO2)nc2ccccc12 (stereo not given)	none
CN1CCN(C(=O)C(C(=O)c2ccc(F)cc2)n2ccccc2=O)CC1 (stereo not given)	none
CN(C)CC(=O)Nc1ccc2c(c1)[C@H]1C[C@H](CC(=O)NCc3ccc4c(c3)OCO4)O[C@H](CO)[C@H]1O2	none
O=C(NNC(=O)c1ccc(O)cc1O)c1ccc(Cl)cc1	DT40 TDP1 no CPT inconclusive, DT40 TDP1 CPT inconclusive
COc1ccc(-c2cn3cc(Br)cnc3n2)cc1	DT40 TDP1 no CPT inconclusive, DT40 TDP1 CPT 26µM
O=C(c1ccco1)N1CCC2(CC1)CN(c1ccc(-c3ccccc3)cc1)C2	DT40 TDP1 no CPT 9.2µM, DT40 TDP1 CPT 7.3µM (no result: HT1080-NT tox, IL-1B inflam inh, HT1080 IDH1KD tx)
COc1ccc(C2C(=O)N(C3CCCCC3)CC(=O)N2CCc2ccccc2)cc1OC (stereo not given)	DT40 TDP1 CPT inconclusive
C[C@H](C[C@H](O)[C@H]1OC1(C)C)C1=C2C[C@H](O)C3[C@@]4(C)CCC(=O)C(C)(C)C4CC[C@]3(C)[C@@]2(C)CC1 (stereo not given in full)	HT1080-NT tox inconclusive, DT40 TDP1 no CPT 14.6µM, DT40 TDP1 CPT 7.31µM, HT1080 IDH1KD tx inconclusive
Cc1cc(C)[n+](-c2ccc(Oc3ccccc3)c(S(=O)(=O)[O-])c2)[nH]1	DT40 TDP1 CPT inconclusive
Cc1ccc(NC(=O)c2oc3ccccc3c2COC(C)C)cc1S(=O)(=O)N1CCOCC1	DT40 TDP1 no CPT 23µM, DT40 TDP1 CPT 18µM
COc1ccc(NC(=O)C/C(C)=N/NC(=O)c2ccccn2)c(OC)c1	none
COc1ccc(CNC(=O)C2CCN(S(=O)(=O)N3CCCCC3)CC2)cc1	none
C/C(=N/NC(=O)c1ccccc1O)c1ccc(N2C(=O)C3CCCCC3C2=O)cc1 (stereo not given)	none
O=C(Nc1ccc([N+](=O)[O-])cc1)Nc1nc(-c2ccc(Cl)s2)cs1	HT1080-NT tox 6.51µM, DT40 TDP1 no CPT 3.66µM, IL-1B inflam inh -98.5, DT40 TDP1 CPT 4.61µM, HT1080 IDH1KD tx 7.31µM
Cc1ccc(/C=N/Nc2nc(N3CCCCC3)nc(N3CCCCC3)n2)o1	DT40 TDP1 no CPT inconclusive
CCOc1ccc(CN2CCN(Cc3cccc4c3OCO4)CC2CCO)cc1 (stereo not given)	DT40 TDP1 no CPT inconclusive, DT40 TDP1 CPT inconclusive
Cc1ccc(C2=NN(S(C)(=O)=O)C(c3ccc4nccnc4c3)C2)cc1 (stereo not given)	none
C=CCCCCCCCCC(=O)NNC1=CC(=O)CC(C)(C)C1	DT40 TDP1 CPT inconclusive
CCCC(=O)Nc1cc(C)c2c(=O)oc3ccccc3c2n1	DT40 TDP1 no CPT inconclusive, DT40 TDP1 CPT inconclusive
O=C1CCC([N+](=O)[O-])C(c2ccc(-c3ccccc3)cc2)N1 (stereo not given)	none
Cc1ccc(C(=O)Nc2ccc3oc(-c4cc(Br)ccc4Cl)nc3c2)cc1	DT40 TDP1 no CPT inconclusive, DT40 TDP1 CPT 23µM (no result: HT1080-NT tox, IL-1B inflam inh, HT1080 IDH1KD tx)
CCOC(=O)CCCCCC(=O)Nc1ccc2c(c1)C(=O)N([C@@H](C)CO)C[C@@H](C)[C@H](CN(C)S(=O)(=O)c1cccs1)OCCCC[C@H](C)O2	none
O=C(Nc1c(-c2ccc3c(c2)OCO3)[nH][nH]c1=O)c1cccc(C(F)(F)F)c1	DT40 TDP1 no CPT inconclusive
Cc1nc(N2CCC(C)CC2)c2c(C)c(C(=O)Nc3ccc(C(F)(F)F)cc3)sc2n1	HT1080-NT tox inconclusive, DT40 TDP1 no CPT inconclusive, IL-1B inflam inh -84, DT40 TDP1 CPT inconclusive, HT1080 IDH1KD tx inconclusive
COC(=O)[C@@]12C[C@@H](CC(=O)NCc3ccc(C)o3)C(=O)N(Cc3ccccc3)C1=CCC(C)(C)C2	DT40 TDP1 no CPT inconclusive, DT40 TDP1 CPT inconclusive
COc1cc(OC)c(C(=O)Nc2cccc(C(C)=O)c2)cc1OC	DT40 TDP1 no CPT inconclusive, IL-1B inflam inh inconclusive, DT40 TDP1 CPT inconclusive
CN(C)CCCNCC(=O)NN(c1ccccc1)c1ccccc1	none
CCOc1ccc(NC(=O)CSc2oc(-c3cccs3)nc2S(=O)(=O)c2ccc(Cl)cc2)cc1	DT40 TDP1 no CPT 13µM, DT40 TDP1 CPT 18µM (no result: HT1080-NT tox, IL-1B inflam inh, HT1080 IDH1KD tx)
Cc1c(C(=O)N/N=C/c2ccccc2)[nH]c2ccc(Cl)cc12	HT1080-NT tox 18.4µM, DT40 TDP1 no CPT 6.51µM, DT40 TDP1 CPT 9.2µM, HT1080 IDH1KD tx 14.6µM
CCOc1ccc(CN2CCN(Cc3cc4c(cc3Cl)OCO4)CC2CCO)cc1 (stereo not given)	HT1080-NT tox inconclusive, DT40 TDP1 no CPT 16µM, IL-1B inflam inh -60, DT40 TDP1 CPT inconclusive
Cc1cccc(NC(=O)c2ccc3c(O)c(S(=O)(=O)c4ccccc4)c(=O)[nH]c3c2)c1C	none (no result: HT1080-NT tox, IL-1B inflam inh, HT1080 IDH1KD tx)
CSc1ccc(C(=O)C2CCCN(C(=O)Cn3cnnn3)C2)cc1 (stereo not given)	none
Cc1cc(SCC(=O)NCCCN2CCCC2=O)nc2ccccc12	none
CCc1ccccc1NC(=O)C1CCCN(S(=O)(=O)c2ccc3[nH]c(=O)ccc3c2)C1 (stereo not given)	none (no result: HT1080-NT tox, IL-1B inflam inh, HT1080 IDH1KD tx)
N#Cc1ncc(-c2ccc3c(c2)OCCOCCOCCOCCO3)nc1C#N	DT40 TDP1 no CPT 4.6µM, IL-1B inflam inh -103, DT40 TDP1 CPT 5.8µM
CC(=O)Nc1ccc(NC(=O)C2(C)Cc3c(-c4ccc5c(c4)OCO5)ccnc3O2)cc1 (stereo not given)	none
Cc1ccc2c(c1)cc(C(=O)Nc1ccc(F)cc1F)n2C	DT40 TDP1 no CPT 7.3µM, DT40 TDP1 CPT inconclusive (no result: HT1080-NT tox, IL-1B inflam inh, HT1080 IDH1KD tx)
Cc1ccc(C)c2sc(N3CCN(C(=O)c4ccco4)CC3)nc12	DT40 TDP1 no CPT 18µM, DT40 TDP1 CPT inconclusive (no result: HT1080-NT tox, IL-1B inflam inh, HT1080 IDH1KD tx)
Cc1cnc(C(=O)Nc2cccc(-c3nnc4n3CCCCC4)c2)cn1	none
Cn1cccc1C(=O)N1CCC[C@@]2(CCN(C(=O)Nc3cccc(F)c3)C2)C1	none (no result: HT1080-NT tox, IL-1B inflam inh, HT1080 IDH1KD tx)
Fc1ccc(-n2cc(-c3ccccc3)[n+]3c2SCC3)cc1	DT40 TDP1 no CPT inconclusive, HT1080 IDH1KD tx inconclusive
CC(=O)c1cccc(-c2ccnc3c2CC(C(=O)Nc2ccc(C(C)C)cc2)O3)c1 (stereo not given)	HT1080-NT tox inconclusive, DT40 TDP1 no CPT 10µM, DT40 TDP1 CPT 23µM, HT1080 IDH1KD tx inconclusive
CC[n+]1c(/C=C2\Sc3ccccc3N2C)ccc2cccc(C)c21	HT1080-NT tox 13µM, DT40 TDP1 no CPT 0.52µM, IL-1B inflam inh -100, DT40 TDP1 CPT 0.52µM, HT1080 IDH1KD tx 10µM
CC(=O)N(NC(=O)c1ccccc1Cl)C1CC(=O)N(c2ccc(C)cc2)C1=O (stereo not given)	none
